High-throughput results deposited in PubChem BioAssay by Broad Institute.
Shown are actives, neighbours in structure and some others; about 2.1% of the full set was active somewhere.
ARNT TACC3 PPI = ARNT/TACC3 interaction disruption; Q9Y6A5; AlphaScreen His-ARNT PAS-B/GST-TACC3 binding, luminescence; TACC3 fragment carries E629A point mutation; inhibition, % at 9.99 µM; 390,000 tested, 0.66% active;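 active means mean inhibition of replicates at least 50% and at least half of replicates each reaching 50%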
F508del corr = correctors of CFTR F508del function in bronchial epithelial cells. activity (quench increase), % at 7.58 µM. CFBE cells, YFP halide quenching; stimulated with forskolin plus potentiator P3; % fluorescence drop versus neutral controls. 350,000 tested, 0.36% active;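 active means mean added fluorescence quench of at least 8% versus neutral control, with both replicates also reaching 8%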;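 further: cells transiently co-express mutant CFTR-F508del with the halide-sensitive YFP; corrector assay measuring rescue of mutant channel to the surface after 24 h compound exposure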
rRNA inh HTS = selective bacterial rRNA inhibition in E. coli; AID 720706; E. coli WT GFP vs humanized-ribosome RFP mutants, fluorescence, 24 h; active compounds read low; DMSO median 0, no signal -100; GFP signal change (wild-type ribosome), % (test concentration not listed); 350,000 tested, 1.6% active;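 active means significant combined selectivity score with lowered wild-type GFP, culture density cut under 30%, mutant RFP and density less affected; inactive means any of these conditions unmet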
PvdQ inh = P. aeruginosa PvdQ acylase inhibition | AID 488965 | 340,000 tested, 0.063% active | inhibition, % at 10 µM | purified PvdQ acylase, fluorescence plate reader; in the data active means inhibition above about 30%, passing the limit was not always enough
ERAP1 HTS inh = blocks human ERAP1 aminopeptidase activity; inhibition, % at 10.7 µM; Q9NZ08; 340,000 tested, 0.15% active; recombinant ERAP1, Leu-AMC fluorescence, 60 min;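 active means mean replicate inhibition of at least 30%, or all replicates individually reaching that 30% level; inactive means mean below 30% and not every replicate reaching it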
Target sequence (Q9NZ08 whole entry, looked up): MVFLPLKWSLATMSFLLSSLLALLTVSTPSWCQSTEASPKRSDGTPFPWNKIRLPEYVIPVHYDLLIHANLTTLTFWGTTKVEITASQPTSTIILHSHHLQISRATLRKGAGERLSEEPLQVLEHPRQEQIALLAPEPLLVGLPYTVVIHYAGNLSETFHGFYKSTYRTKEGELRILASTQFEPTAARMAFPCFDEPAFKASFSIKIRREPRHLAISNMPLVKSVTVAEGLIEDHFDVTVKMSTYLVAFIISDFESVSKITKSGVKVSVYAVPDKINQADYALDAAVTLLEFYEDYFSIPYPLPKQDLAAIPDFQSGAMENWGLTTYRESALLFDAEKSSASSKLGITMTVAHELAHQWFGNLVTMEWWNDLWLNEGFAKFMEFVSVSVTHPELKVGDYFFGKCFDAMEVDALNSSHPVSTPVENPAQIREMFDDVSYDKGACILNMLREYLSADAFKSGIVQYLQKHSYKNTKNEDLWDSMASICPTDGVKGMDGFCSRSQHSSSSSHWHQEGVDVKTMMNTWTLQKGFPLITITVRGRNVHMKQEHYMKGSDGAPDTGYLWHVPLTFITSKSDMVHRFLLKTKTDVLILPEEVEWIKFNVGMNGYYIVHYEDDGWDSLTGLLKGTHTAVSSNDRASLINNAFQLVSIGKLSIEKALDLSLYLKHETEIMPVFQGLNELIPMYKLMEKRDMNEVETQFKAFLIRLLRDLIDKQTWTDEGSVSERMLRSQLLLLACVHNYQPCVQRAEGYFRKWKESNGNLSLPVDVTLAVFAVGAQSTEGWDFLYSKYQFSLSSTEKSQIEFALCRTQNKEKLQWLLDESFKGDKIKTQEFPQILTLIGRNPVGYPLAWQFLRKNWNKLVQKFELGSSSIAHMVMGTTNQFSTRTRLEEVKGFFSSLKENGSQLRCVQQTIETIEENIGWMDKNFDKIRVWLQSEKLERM
A number is an active result.

`COCC(=O)N(C)C[C@H]1Oc2cc(Br)ccc2S(=O)(=O)N([C@@H](C)CO)C[C@H]1C` gave ARNT TACC3 PPI inactive, F508del corr inactive, rRNA inh HTS inactive and ERAP1 HTS inh inactive.
`Cc1cc(NS(=O)(=O)c2ccc(NC(=O)c3c(F)c(F)c(F)c(F)c3F)cc2)nc(C)n1` gave ARNT TACC3 PPI inactive, F508del corr inactive, rRNA inh HTS inactive, PvdQ inh inactive and ERAP1 HTS inh inactive.
`O=S(=O)(c1ccc(F)cc1)N1CC[C@@H]2[C@@H](CO)Nc3ccc(-c4ccc(F)cc4)cc3[C@@H]21` gave ARNT TACC3 PPI inactive, F508del corr 16 and rRNA inh HTS inactive.
Screening CNC[C@@H]1Oc2c(NS(=O)(=O)c3cccs3)cccc2C(=O)N([C@H](C)CO)C[C@@H]1C returned ARNT TACC3 PPI inactive, F508del corr inactive, rRNA inh HTS inactive and ERAP1 HTS inh inactive.
O=C(NN(c1ccccc1)c1ccccc1)c1ccc([N+](=O)[O-])o1 was read as ARNT TACC3 PPI inactive, F508del corr inactive, rRNA inh HTS -29, PvdQ inh inactive and ERAP1 HTS inh inactive.
CC(C)[C@@H]1CC=CC[C@@H](C)Oc2ccccc2C(=O)N(C)[C@H](C)C(=O)N1 (mixture of isomers) was read as rRNA inh HTS inactive.
CN(c1ccccc1)S(=O)(=O)c1ccc(NC(=O)c2ccc(F)cc2)cc1 was read as ARNT TACC3 PPI inactive, F508del corr inactive, rRNA inh HTS -28, PvdQ inh inactive and ERAP1 HTS inh inactive.
`COc1cccc(S(=O)(=O)N2CCCCN3[C@H](CO)[C@H](c4ccc(C5=CCCCC5)cc4)[C@H]3C2)c1` gave ARNT TACC3 PPI inactive, F508del corr inactive and rRNA inh HTS -32.
`COc1ccc([Si](C)(C)[C@@H]2[C@@H](CCO)O[C@]3(C(=O)N(Cc4cccc(NC(C)=O)c4)c4ccccc43)[C@H]2C)cc1` gave ARNT TACC3 PPI inactive, F508del corr inactive and ERAP1 HTS inh inactive.
Screening COC(=O)/C(C#N)=C/c1c[nH]c2ccccc12 returned ARNT TACC3 PPI inactive, F508del corr inactive, rRNA inh HTS -22, PvdQ inh inactive and ERAP1 HTS inh inactive.
Screening COCc1cc(C)nc(OCC(=O)N/N=C/c2ccccc2O)c1C#N returned ARNT TACC3 PPI 80.6, F508del corr inactive, rRNA inh HTS inactive, PvdQ inh inactive and ERAP1 HTS inh inactive.
`C[C@H]1CN([C@@H](C)CO)C(=O)Cc2cc(NS(=O)(=O)c3ccc(F)cc3)ccc2O[C@@H]1CN(C)S(=O)(=O)c1cn(C)cn1` gave ARNT TACC3 PPI inactive, F508del corr inactive, rRNA inh HTS inactive and ERAP1 HTS inh inactive.
`CN(CCOc1ccccc1)CC(=O)Nc1ccc(Cl)c(S(=O)(=O)N(C)C)c1` gave ARNT TACC3 PPI inactive, rRNA inh HTS -37, PvdQ inh inactive and ERAP1 HTS inh inactive.
`Cc1ccccc1C(=O)NC(CC(C)C)C(=O)Nc1ccc(S(N)(=O)=O)cc1` (stereo not given) gave ARNT TACC3 PPI inactive, F508del corr inactive, rRNA inh HTS -24.1, PvdQ inh inactive and ERAP1 HTS inh inactive.
O=C(/C=C/c1ccccc1[N+](=O)[O-])OCC(=O)c1ccccc1 was read as ARNT TACC3 PPI inactive, F508del corr inactive, rRNA inh HTS -21.5, PvdQ inh inactive and ERAP1 HTS inh inactive.
O=C(CSC(=S)N1CCOCC1)c1cc2ccccc2oc1=O was read as ARNT TACC3 PPI 47.9 and PvdQ inh inactive.
`NC(=O)c1cc(Cl)ccc1OCC(=O)NC1CC1` gave ARNT TACC3 PPI inactive, F508del corr 9.0, rRNA inh HTS inactive, PvdQ inh inactive and ERAP1 HTS inh inactive.
For C=CCNC(=S)Nc1sc2c(c1C(N)=O)CCCC2 the results were F508del corr inactive, rRNA inh HTS -30.6 and ERAP1 HTS inh inactive.
For COCc1ccc(CN2CCc3c([nH]c4ccccc34)C2C(C)(C)C)o1 (stereo not given) the results were ARNT TACC3 PPI 45, F508del corr inactive, rRNA inh HTS inactive, PvdQ inh inactive and ERAP1 HTS inh inactive.
`COc1ccc(-c2cn3c(C)c(C(=O)Nc4cccc(C)n4)sc3n2)cc1` gave ARNT TACC3 PPI inactive, F508del corr inactive, rRNA inh HTS -29.5, PvdQ inh inactive and ERAP1 HTS inh inactive.
`C[C@H](CO)N1C[C@H](C)[C@@H](CN(C)C(=O)NC2CCCCC2)Oc2c(NC(=O)Nc3cccc4ccccc34)cccc2C1=O` gave ARNT TACC3 PPI inactive, F508del corr inactive, rRNA inh HTS inactive and ERAP1 HTS inh inactive.
Screening Oc1ccccc1N=N/C(=N/Nc1ccccc1O)c1ccccc1 returned ARNT TACC3 PPI inactive, F508del corr inactive, rRNA inh HTS inactive, PvdQ inh inactive and ERAP1 HTS inh inactive.
Cc1ccc(S(=O)(=O)N[C@H]2CC[C@H](CC(=O)N3CCC(Cc4ccccc4)CC3)O[C@H]2CO)cc1 was read as ARNT TACC3 PPI inactive, F508del corr inactive, rRNA inh HTS inactive and ERAP1 HTS inh inactive.
For Cc1ccc2oc(=O)n(CCOc3ccccc3)c2c1 the results were ARNT TACC3 PPI inactive, F508del corr inactive, rRNA inh HTS inactive, PvdQ inh inactive and ERAP1 HTS inh inactive.
C[C@H](CO)N1C[C@H](C)[C@@H](CN(C)C)Oc2c(NC(=O)Nc3ccc(C(F)(F)F)cc3)cccc2C1=O was read as ARNT TACC3 PPI inactive, F508del corr inactive, rRNA inh HTS inactive and ERAP1 HTS inh inactive.
`C[C@@H]1CCCCO[C@H](CN(C)C(=O)NC2CCCCC2)[C@H](C)CN([C@@H](C)CO)C(=O)c2cc(NC(=O)c3ccccc3)ccc2O1` gave ARNT TACC3 PPI inactive, F508del corr inactive and rRNA inh HTS inactive.
CN1C(=O)c2cc(NC(=O)c3ccccc3F)ccc2OC[C@@H]2O[C@@H](CC(=O)NCc3ccc4c(c3)OCO4)CC[C@@H]21 was read as ARNT TACC3 PPI inactive, F508del corr inactive, rRNA inh HTS inactive and ERAP1 HTS inh inactive.
Screening O=C(c1ccccn1)N1CC[C@H]2[C@H](CO)Nc3ccc(Br)cc3[C@H]21 returned ARNT TACC3 PPI inactive, F508del corr inactive, rRNA inh HTS inactive and ERAP1 HTS inh inactive.
For COc1cccc(NC(=O)N[C@@H]2CC[C@H](CC(=O)Nc3ccccc3)O[C@H]2CO)c1 the results were ARNT TACC3 PPI inactive, F508del corr inactive, rRNA inh HTS inactive and ERAP1 HTS inh inactive.
COc1cc(/C=C(\C#N)C(=O)c2c[nH]c3ccccc23)cc(OC)c1O was read as ARNT TACC3 PPI inactive, F508del corr 17, rRNA inh HTS inactive, PvdQ inh inactive and ERAP1 HTS inh inactive.
`CC(C)C(=O)Nc1ncc(Cc2cccc(Cl)c2)s1` gave ARNT TACC3 PPI inactive, F508del corr inactive, rRNA inh HTS inactive, PvdQ inh inactive and ERAP1 HTS inh inactive.
For C[C@H](CO)N1C[C@H](C)[C@H](CN(C)C(=O)CC2CC2)Oc2ncc(-c3ccc(C#N)cc3)cc2C1=O the results were ARNT TACC3 PPI inactive, F508del corr inactive, rRNA inh HTS inactive and ERAP1 HTS inh inactive.
COc1cc(C(=O)N/N=C(\Cc2ncc[nH]2)c2ccccc2)cc(OC)c1OC was read as ARNT TACC3 PPI inactive, F508del corr inactive, rRNA inh HTS -32, PvdQ inh inactive and ERAP1 HTS inh inactive.
Screening Cc1ccccc1C(=O)c1c[nH]c(C(=O)N2CCN(c3ccccc3F)CC2)c1 returned ARNT TACC3 PPI inactive, F508del corr inactive, rRNA inh HTS inactive, PvdQ inh inactive and ERAP1 HTS inh inactive.
For O=C(O)C1Nc2c(O)cccc2C2C=CCC12 (stereo not given) the results were ARNT TACC3 PPI 74.6, F508del corr inactive, rRNA inh HTS inactive, PvdQ inh inactive and ERAP1 HTS inh inactive.
